PostGolgi ctrl = inhibits growth of the yeast control strain | efflux-deficient yeast background strain, growth absorbance A615, 16 h | inhibition, % at 10 µM | 98,000 tested, 5% active
CYP2C19 inh = inhibitors of human CYP2C19; P33261; CYP2C19 Supersomes, luciferin-H EGE luminescence, 30 min; inhibition, % at 5 µM; 96,000 tested, 21% active; AID 778;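 active = CYP2C19 inhibition above a set limit at 5 µM in the primary screen, cut at about 50% in these data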;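 note: plate controls were negative control wells for no effect and 2.5 mM tranylcypromine positive control for full effect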
CYP2C9 act = increases human cytochrome P450 2C9 activity. P11712. recombinant CYP2C9, luciferin-H conversion, luminescence; active compounds read high; factor 1 = untreated enzyme, 0 = blocked. activation factor at 5 µM. 96,000 tested, 1.4% active;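 active = activation factor of 2 or more for CYP2C9 at a 5 µM dose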;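 note: 0 = sulfaphenazole-blocked wells and 1 = vehicle-only wells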
Target sequence (P11712 whole entry, looked up): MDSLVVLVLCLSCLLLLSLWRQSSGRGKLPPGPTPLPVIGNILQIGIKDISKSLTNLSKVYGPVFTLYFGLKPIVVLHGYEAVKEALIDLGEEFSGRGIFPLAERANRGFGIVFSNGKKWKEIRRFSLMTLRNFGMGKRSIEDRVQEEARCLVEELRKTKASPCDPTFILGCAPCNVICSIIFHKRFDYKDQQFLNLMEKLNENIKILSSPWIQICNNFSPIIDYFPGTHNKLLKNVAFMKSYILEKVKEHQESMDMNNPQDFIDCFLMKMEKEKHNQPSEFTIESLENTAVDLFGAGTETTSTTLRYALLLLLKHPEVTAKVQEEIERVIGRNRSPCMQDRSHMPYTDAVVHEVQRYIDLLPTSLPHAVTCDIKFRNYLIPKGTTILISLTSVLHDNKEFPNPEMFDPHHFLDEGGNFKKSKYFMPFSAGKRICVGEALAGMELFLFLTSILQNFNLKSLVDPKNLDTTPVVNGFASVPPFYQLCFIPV
CYP2C19 act = cytochrome P450 2C19 (human) activation; P33261; recombinant CYP2C19, luciferin-H EGE luminescence; active compounds read high; 0 = fully inhibited enzyme, 1 = untreated enzyme; activation factor at 5 µM; 96,000 tested, under 10 active; AID 1025;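 active = activation factor of at least 2 at 5 µM in the primary screen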;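 note: 0 = wells with 2.5 mM tranylcypromine and 1 = vehicle-only wells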
PostGolgi yeast = growth inhibition of a yeast mutant, post-Golgi transport screen; post-Golgi transport phenotypic cell assay; 98,000 tested, 0.9% active; AID 739; inhibition, % at 10 µM;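 note: yeast cells grown in 1536-well plates; yeast grown about 18 h at 30C before absorbance read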
CYP2C9 inh = inhibitors of human CYP2C9; inhibition, % at 5 µM; P11712; 96,000 tested, 20% active; AID 777; CYP2C9 Supersomes, luciferin-H conversion, luminescence;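 active = blocking of liver enzyme CYP2C9 beyond about 50% at 5 µM, limit read from the data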
* marks the source's active call; other numbers are inactive results; x = no result given. In the library only some 32% were active in any assay of this set; here they are far more common. Cut-off read from the data, not from the text of the source, unless noted: active = inhibition above about 30%; inactive = the rest.

SMILES	PostGolgi ctrl	CYP2C19 inh	CYP2C9 act	CYP2C19 act	PostGolgi yeast	CYP2C9 inh
C/C(N)=C(/C#N)C(=O)CSc1nnc(Nc2ccccc2C)s1	9	60*	0.6	0.4	-1	45
CCc1ccccc1NC(=O)CN(C)Cc1nc(N)nc(Nc2ccccc2C)n1	-1	68*	0.7	0.3	4	30
CC1(C(=O)NC23CC4CC(CC(C4)C2)C3)CC1(Cl)Cl (configuration not stated)	34*	19	0.9	0.8	-1	13
N#Cc1c(C(F)(F)F)cc(-c2ccc(Cl)c(Cl)c2)nc1SCCN1CCOCC1	12	-14	1	1.1	1	-4
CCOC(=O)c1c(NC(=O)CC2Nc3cc(C)c(C)cc3NC2=O)sc(C)c1C (configuration not stated)	4	44	0.3	0.6	-11	69*
Cc1ccc(-n2c(-c3cc(C)n(C)n3)n[nH]c2=S)cc1	10	13	0.8	0.9	-9	16
O=S(=O)(c1cc(Cl)ccc1Cl)N1CCN(Cc2ccc3c(c2)OCO3)CC1	30	50*	1.1	0.5	1	-15
CCCCC(C)n1[nH]c(=O)cc1N (configuration not stated)	-1	-2	0.9	1	3	7
COc1ccc(CNC(=O)c2csc(Cc3ccc(Cl)cc3)n2)cc1	22	57*	0.4	0.4	-8	62*
COc1cccc(C2C(C(=O)c3cc4cccc(OC)c4o3)=C(O)C(=O)N2c2cc(C)on2)c1OC (configuration not stated)	-3	10	0.1	0.9	10	85*
CCOC(=O)CN1C(=O)C2Cc3ccccc3CN2C1=S (configuration not stated)	1	70*	0.8	0.3	4	23
Cc1sc2ncnc(N(C)Cc3cccs3)c2c1C	14	36	0.6	0.6	2	36
COc1ccc(/C(C)=N/NC(=O)c2nc(C)cc(C)n2)cc1	11	-24	2.3*	1.2	-6	-135
CC(=O)c1ccc(OCC(O)CN2CCN(CCO)CC2)cc1 (configuration not stated)	15	-6	0.8	1.1	-10	23
O=C(N/N=C/c1ccc(-c2cccc(C(F)(F)F)c2)o1)c1cccc(F)c1	37*	-3	0.8	1	36*	25
Cc1cc(NS(=O)(=O)c2ccc(NC(=O)CCN3C(=O)c4ccccc4C3=O)cc2)no1	4	1	0.5	1	-4	50
O=C(COc1c(F)c(F)cc(F)c1F)NC(=O)NC1CCCC1	5	27	0.9	0.7	5	12
CCC(=O)Nc1nc(C)cc(SCC(=O)OC)n1	2	19	0.6	0.8	1	43
CC(C)CC(=O)NCC(C)NC(=O)CC(C)C (configuration not stated)	-5	-18	1.4	1.2	2	-43
Brc1ccc(-c2cnc(-c3cccs3)o2)cc1	19	31	0.4	0.7	3	59*
Cc1nnc(SCC(=O)NC(C)c2ccccc2)[nH]c1=O (configuration not stated)	-1	-3	1	1	-2	4
COc1ccc(/C=N/OCC(=O)N2CC3(C)CC2CC(C)(C)C3)cc1OC (configuration not stated)	8	31	1	0.7	-9	4
O=[N+]([O-])c1cccc(-c2nc(-c3cccs3)c(-c3cccs3)[nH]2)c1	16	12	0.4	0.9	-4	58*
CC[C@H](C)[C@H](NS(=O)(=O)c1ccc(C)cc1)C(=O)N1CCC(C(=O)N[C@H](C(=O)O)C(C)C)CC1	-8	12	0.9	0.9	3	11
CC1=C(C(=O)OC2CCCC2)C(c2ccc(C)o2)C2=C(CC(c3cccs3)CC2=O)N1 (configuration not stated)	22	14	0.3	0.9	4	72*
SMILES	PostGolgi ctrl	CYP2C19 inh	CYP2C9 act	CYP2C19 act	PostGolgi yeast	CYP2C9 inh
C=CCOc1ccc(/C(O)=C2/C(=O)C(=O)N(CCCn3ccnc3)C2c2cccs2)cc1 (configuration not stated)	9	31	0.6	0.7	0	38
Cc1nc2c(C(=O)NCc3ccc(F)cc3)c[nH]n2c(=O)c1Cl	-4	-6	0.4	1.1	-2	63*
CN(c1cccc(NS(=O)(=O)c2cccs2)c1)S(C)(=O)=O	11	20	1.2	0.8	20	-18
COc1ccc(Cl)cc1NC(=O)N(C)Cc1c(C)nn(C)c1C	0	86*	2.4*	0.1	3	-143
O=C(Nc1nccs1)c1ccc(S(=O)(=O)NCc2cccs2)cc1	12	36	0.3	0.6	1	70*
c1ccc(Oc2cnc3ccccc3n2)cc1	1	30	1	0.7	-1	2
Nn1c(SCc2nc3ccccc3[nH]2)nnc1-c1cccnc1	-8	30	0.9	0.7	-8	13
O=C(CSc1nnc(Nc2ccccc2)s1)Nc1ccc(S(=O)(=O)N2CCOCC2)cc1	3	-5	0.9	1.1	-2	10
O=C(c1ccccc1)N1CCN(C(=O)c2ccccc2Br)CC1	-2	56*	0.7	0.4	2	31
CCCCNC(=O)C(=O)NC(C)CCc1ccccc1 (configuration not stated)	3	20	0.9	0.8	-5	6
COc1cc(C(=O)Nc2ccc(NC(=O)C(C)C)nc2)cc(OC)c1OC	x	12	0.8	0.9	x	16
CC1=C(C(=O)Nc2ccccc2C)C(c2ccc(C)o2)C2=C(CCCC2=O)N1 (configuration not stated)	9	69*	0.4	0.3	23	57*
COCCNC(=O)c1cnn2c(C(F)(F)F)cc(-c3ccc4c(c3)OCO4)nc12	0	19	0.6	0.8	-2	36
Cc1cc(C)c(S(=O)(=O)NCC(=O)O)cc1C	12	-8	1.1	1.1	-5	-14
Cc1ccc(C(=O)/C=C/Nc2ccc([N+](=O)[O-])cc2Br)cc1	-2	20	0.7	0.8	-10	27
Cc1nn(CCCC(=O)Nc2sc3c(c2C#N)CCC3)c(C)c1[N+](=O)[O-]	5	30	0.6	0.7	1	41
C=CCN(CC=C)S(=O)(=O)c1ccc2nc(NC(=O)C(C)C)sc2c1	25	81*	0.1	0.2	-5	93*
CN(C)c1ccc(-c2nc3ccccc3n2C)cc1	26	56*	0.7	0.4	-29	33
COc1ccc(-c2oc(NC(=O)CSc3ncn[nH]3)c(C#N)c2-c2ccc(OC)cc2)cc1	16	37	0.3	0.6	1	70*
Cc1n[nH]c(C)c1N1C(=O)c2cccc3c(N4CCCCCC4)ccc(c23)C1=O	5	83*	0	0.2	4	97*
O=C(Nc1ccc(S(=O)(=O)Nc2ncccn2)cc1)c1ccc(Br)s1	1	0	0.8	1	1	18
O=C1OCCC1S(=O)(=O)c1ccc2ccccc2c1 (configuration not stated)	8	32	5*	0.7	3	-402
Cc1ccc(-c2cc(C(=O)NCc3cnn(C)c3C)c3cc(Br)ccc3n2)cc1	50*	13	0.4	0.9	-9	63*
COc1ccc2nc(SCc3cccnc3)c(C#N)cc2c1	-4	39	0.5	0.6	22	49
CCOc1cc(CNCCO)cc(Br)c1OCc1ccccc1Cl	15	55*	1.1	0.5	3	-6
